The source of these data is PubChem BioAssay AID686979 (National Center for Advancing Translational Sciences (NCATS), 2013).

Out of some 420,000 compounds screened, about 50,000 (12%) were called active. Where a call stands in place of a potency, no number is given. About 26% were inconclusive and are not listed. The call rests on the fitted dose curve; in most records, active means well fitted inhibition curve with a large enough effect; inconclusive means small, poorly fitted or top-dose-only effect; inactive means flat fitted curve, though single readings scatter. Many of the other results were omitted from the sample, so actives are more common in it than they were.
Potency means the concentration at half of the fitted maximal effect.

The test can be described thus: qHTS for Inhibitors of human tyrosyl-DNA phosphodiesterase 1 (TDP1): qHTS in cells in presence of CPT. Further: nearly all actives have a fitted effect of over 55% in size. Conditions: chicken DT40 Tdp1-/-;hTDP1 cells + 20 nM CPT, ATP luminescence, 48 h; series mostly up to 46.2 µM. Summed up:
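Chicken DT40 Tdp1-/- cells complemented with human TDP1, 400 cells/well, exposed to compounds plus 20 nM camptothecin for at least 48 h at 37 C; viability read as ATP content by CellTiter-Glo luminescence.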
On the technique in general: qHTS replaces the single test concentration by a dilution series.
Take `CCOC(=O)c1c(C)[nH]c(C(=O)OCC(=O)c2ccc(OC)cc2OC)c1C`: the Potency result is “inactive”.
Consider `CC(C)c1ccc(NC(=O)C2CCCN(S(=O)(=O)c3cccnc3)C2)cc1` (centres undefined), for which the Potency is 16.4 µM (active).
To `CCCNC(=O)c1onc(CSc2ccc(F)cc2)c1C(=O)NC(C)C` belongs “inactive”.
The result for `Cc1ccsc1-c1cc(C(=O)O)c2c(ccc3ccccc32)n1` reads “inactive”; that for `NC(=O)c1cc2ccccc2o/c1=N/NC(=O)c1cccc(F)c1`, “inactive”; that for `Cc1ccc(-c2nc(CS(=O)(=O)CC(=O)NCc3ccc4c(c3)OCO4)c(C)o2)cc1`, “inactive”.
As for `CCCCOc1ccc(NC(=O)c2cc3c(n(-c4ccc(Cl)cc4)c2=O)CCCC3=O)cc1`, the Potency entry is “inactive”.
To `COc1ccc(-c2c3c(=O)n(C)c(=O)n(C)c3cn2-c2cccc(OC)c2)cc1` belongs 29.1 µM (active); to `COc1ccc(N2CCN(C(=O)CCNC(=O)c3ccc(Br)cc3)CC2)cc1`, “inactive”.
Turning to `CCC(=O)N1CCc2cc(S(=O)(=O)CCC(=O)N3CCN(c4ccccc4F)CC3)ccc21`, the Potency result is “inactive”.
The result for `CCN(CC)CCCN=Cc1c(O)n(-c2ccc(C)cc2)c(=O)c2ccccc12` reads “inactive”; that for `CCOC(=O)c1c(C)c(C(=O)NCCc2ccc(S(N)(=O)=O)cc2)c(C)n1CC`, “inactive”; that for `CCOC(CNC(=O)C1CCN(S(=O)(=O)c2ccc3nc4c(c(C(=O)O)c3c2)CC(C)CC4)CC1)OCC` (centres undefined), “inactive”.
On to `CCOc1ccc(NC(=O)CN(C)C(=O)c2c(C)noc2C)cc1OCC`, for which the Potency result is “inactive”.
To `Cn1c(=O)c(-c2ccccc2)nc2cnc(N3CCNCC3)nc21` belongs “inactive”; to `COc1ccc(-c2cc(C(=O)NCc3ccco3)no2)cc1OC`, “inactive”.
To `NC(=O)c1oc2ccccc2c1NC(=O)Cc1ccccc1` belongs “inactive”.
The result for `COc1ccc(NC(=O)CN2C(=O)CSc3ccc(S(=O)(=O)N4CCC(C)CC4)cc32)cc1` reads “inactive”; that for `Cc1cc(Cl)ccc1NNC(=O)c1snnc1C`, “inactive”; that for `CCCCC(CC)CNC(=O)C1CCN(S(=O)(=O)c2cccc3nsnc23)CC1` (centres undefined), “inactive”.
Turning to `CC1(C)CC(CNCCC(c2ccc(F)cc2)c2ccco2)CCO1` (centres undefined), the Potency is 25.9 µM (active).
Turning to `CCC(=O)NCc1cc(-c2nn(C)c(=O)c3ccccc23)ccc1OC`, the Potency result was “inactive”.
To `Cc1nc2sc(C)c(C)n2c(=O)c1S(=O)(=O)NCCc1ccc(Cl)cc1` belongs “inactive”; to `O=C(CSc1ccc(-c2ccc(-n3cccn3)cc2)nn1)Nc1ccc([N+](=O)[O-])cc1`, “inactive”.
To `O=C(N/N=C/c1ccc([N+](=O)[O-])cc1)C(=O)N1CCCC1` belongs “inactive”; to `Cc1cc2oc(=O)cc(CN3CCN(S(=O)(=O)c4cccs4)CC3)c2cc1C(C)C`, 23.1 µM (active); to `O=C(O)c1c(NC(=O)N2CCCC2)sc2c1CCCC2`, “inactive”.
For `CCOc1ccc(S(=O)(=O)NCC2CCCO2)cc1` (centres undefined), the Potency entry was “inactive”.
`O=C(c1ccc2c(c1)N(Cc1ccccc1)C(=O)c1ccccc1S2(=O)=O)N1CCC(Cc2ccccc2)CC1`: the Potency was 8.2 µM (active).
The result for `CCCCSCCCNC(=O)C1CCC(CNS(=O)(=O)c2ccc(NC(C)=O)cc2)CC1` (centres undefined) reads “inactive”; that for `CCOC(=O)C1=C(N)N2C(=O)C(C)SC2=C(C(=O)OCC)C1c1cc(OC)c(OC)c(OC)c1` (centres undefined), “inactive”; that for `COc1ccc(C(=O)NC2CCN(C(=S)Nc3ccccc3)CC2)cc1`, “inactive”.
The result for `CN(Cc1ccc(CNC[C@H]2O[C@@H](n3cnc4c(N)ncnc43)[C@H](O)[C@@H]2O)o1)S(C)(=O)=O` reads “inactive”.
For `CCCCn1nc(C(=O)OCC(=O)Nc2sccc2C(N)=O)c2ccccc2c1=O`, the Potency entry was “inactive”.
The result for `COc1ccccc1C(=O)NNC(=O)c1ccc(NC(=O)c2ccccc2)cc1` reads “inactive”; that for `Cc1ccc(Cl)cc1N1CCN(S(=O)(=O)c2cc3[nH]c(=O)c(=O)[nH]c3cc2C)CC1`, “inactive”; that for `COc1ccc(CCC(=O)NCCc2csc(-c3ccc(Cl)cc3)n2)cc1`, 23.1 µM (active).
For `Cc1ccc(S(=O)(=O)N2CCc3cc(C(=O)Nc4ccc(Cl)cc4C)ccc32)cc1`, the Potency entry is “inactive”.
In the case of `CSC1=NN(c2ccccc2)CN(c2ccccc2)N1C`, the Potency result was “inactive”.
To `Cc1cc(CNC(=O)c2cccc([N+](=O)[O-])c2)c2ccccc2n1` belongs “inactive”.
Regarding `CCOC(=O)c1nnn(CC(=O)NC(=O)Nc2ccccc2F)c1C(=O)OCC`, the Potency result was “inactive”.
To `S=C(Nc1cccc(Cl)c1)Nc1ccc2c(c1)OCCO2` belongs “inactive”; to `CCc1cc2c(cc3c(=O)n(CC(=O)N4CCN(c5cc(Cl)ccc5C)CC4)nc(CC)n32)s1`, “inactive”; to `CCn1c(C)c(C)c2cc(C(=O)NCCc3cc(OC)ccc3OC)ccc21`, 20.6 µM (active).
As for `O=C(C1CCN(S(=O)(=O)c2cnc[nH]2)CC1)N1CCN(Cc2ccc3c(c2)OCO3)CC1`, the Potency was 20.6 µM (active).
As to `CCOC(=O)c1cc2c(=O)n3ccccc3nc2n(CC2CCCO2)c1=NC(=O)c1ccc(C(C)(C)C)cc1` (centres undefined), the Potency result was “inactive”.
On to `O=C1N/C(=C/c2cccs2)C(=O)N1Cc1ccc(F)cc1`, for which the Potency entry was “inactive”.
To `CC(C)OC(=O)CC(=O)CC(O)c1cccc([N+](=O)[O-])c1` (centres undefined) belongs “inactive”; to `COc1ccc(COC(=O)NC(C(=O)O)c2ccccc2)cc1` (centres undefined), “inactive”.
The result for `CCOc1ccc(CN2CCNC(=O)C2CC(=O)NCCCC2CCCC2)cc1` (centres undefined) reads 16.4 µM (active).
To `Cc1c(NC(=O)c2cccnc2)c(=O)n(-c2ccccc2)n1C` belongs “inactive”; to `CCOc1ccc(-c2n[nH]c(C)c2-c2ccccn2)c(O)c1`, “inactive”.
Turning to `COC(=O)C1=CO[C@@H](O[C@@H]2O[C@H](CO)[C@@H](O)[C@H](O)[C@H]2O)C2C1C[C@H](O)[C@@H]2C` (some centres undefined), the Potency entry is “inactive”.
To `COc1ccc2oc(-c3ccc(C)c(NC(=O)c4sc5ccccc5c4Cl)c3)nc2c1` belongs “inactive”; to `COc1cc(C(C(=O)NC2CCCC2)N(Cc2ccccc2)C(=O)c2snc(C(N)=O)c2N)ccc1O` (centres undefined), “inactive”.
The result for `COc1ccc(Cn2c(=O)c3oc4ccccc4c3n(CC(=O)Nc3ccc(F)cc3F)c2=O)cc1` reads “inactive”; that for `COc1cc(-c2cc(C(=O)OCC(=O)Nc3ccc4c(c3)OCO4)c3ccccc3n2)cc(OC)c1OC`, “inactive”; that for `COc1ccc2[nH]c3c(C)c4cc[n+](C)cc4c(C)c3c2c1`, 0.259 µM (active).
As to `CN(C)S(=O)(=O)c1ccc(Oc2ccc(S(=O)(=O)N(C)C)cc2)cc1`, the Potency is 16.4 µM (active).
The result for `O=C(NCc1ccc2c(c1)OCO2)c1ccc(Cl)s1` reads “inactive”; that for `COC(C[C@@H](O)C[C@@H](O)[C@H](C)OCc1ccccc1)OC`, “inactive”.
On to `CC(=O)c1ccc(N2Cc3ccccc3C2)cc1`, for which the Potency result was “inactive”.
With `O=C(COC(=O)/C=C/c1cccs1)NC1CCCCC1`, the Potency entry was “inactive”.
The result for `CNS(=O)(=O)c1ccc2c(c1)[nH]c(=S)n2C` reads “inactive”; that for `CCCN(CC(=O)Nc1ccc(OC)c(OC)c1)CC(=O)Nc1ccc(F)c(F)c1F`, “inactive”.
Turning to `O=C(NCCCN1CCOCC1)c1cc(-c2cccc(O)c2)on1`, the Potency result was “inactive”.
The result for `CNC(=O)CN1C(=O)NC(c2ccccc2)(c2ccccc2)C1=O` reads “inactive”; that for `Cc1ccc2nsnc2c1S(=O)(=O)N1CCCC1C(=O)O` (centres undefined), “inactive”; that for `CN(Cc1ccccc1)C(=O)CCS(=O)(=O)c1cc(Br)cc2c1N(C(=O)C1CC1)CC2`, 13 µM (active).
To `O=C1C=C(c2cccc(Cl)c2)C[C@@H](c2ccc(F)cc2)C1` belongs “inactive”; to `CCOC(=O)c1sc(NC(=O)CSc2n[nH]c(CC)n2)nc1C`, “inactive”.
In the case of `COc1ccc(CCNC(=O)c2nnc(CS(=O)(=O)c3ccccc3)o2)cc1OC`, the Potency entry was “inactive”.
On to `CCOC(=O)CNc1nc(Cl)nc(Nc2ccccc2)n1`, for which the Potency result was “inactive”.
To `O=C1NC(O)CCN1C1CC(O)C(CO)O1` (centres undefined) belongs “inactive”; to `CCOc1ccc2nc(C(=O)N3CCCC(C)C3)sc2c1` (centres undefined), “inactive”.
The result for `COc1cc(OC)cc(C(=O)NCC(=O)OCc2csc(-c3ccccc3)n2)c1` reads 16.4 µM (active); that for `O=C1C[C@@H]2c3c(cccc3CN1Cc1ccccc1)C[C@@H](O)[C@H]2O`, “inactive”; that for `CCCCN(CC)CCCNC(=O)Cn1ncc2c([nH]c3ccc(C)cc32)c1=O`, “inactive”.
As for `CCC(C)NC(=O)c1ccc(N2CCC3(CC2)OCCO3)c([N+](=O)[O-])c1` (centres undefined), the Potency result was “inactive”.
For the molecule `O=C(COc1ccccc1)NCCc1nc2ccccc2[nH]1`, the Potency entry was “inactive”.
In the case of `COc1cc(C2C(C(=O)c3cccs3)=C(O)C(=O)N2CCN2CCOCC2)ccc1OCCC(C)C` (centres undefined), the Potency entry was “inactive”.
To `Oc1ccc(Cl)c2c1CCC2` belongs “inactive”; to `O=C(CSc1nc2ccccc2c(=O)n1CCCO)NC1CC1`, “inactive”; to `COC(=O)c1ccc(-c2c(-c3ccccc3)ncc3cc(OC)c(OC)cc23)cc1`, 20.6 µM (active).
Take `O=C(OCC(=O)N1CCCC1=O)c1cc(S(=O)(=O)N2CCOCC2)ccc1Cl`: the Potency result is “inactive”.
With `CC1(C(=O)NCc2ccc(F)c(F)c2)Cc2c(-c3ccc4c(c3)OCO4)ccnc2O1` (centres undefined), the Potency is 4.11 µM (active).
The result for `CC(C)(C)n1cnnc1Sc1ccc([N+](=O)[O-])cn1` reads “inactive”.
In the case of `CN(C)c1ccc(C(CNC(=O)c2ccc(F)cc2)c2c[nH]c3ccccc23)cc1` (centres undefined), the Potency was 18.4 µM (active).
The result for `CCOc1ccc(Nc2oc(/C=C/c3ccc(F)cc3)nc2C#N)cc1` reads “inactive”; that for `COc1ccc(N(CC(=O)Nc2ccc(F)c(F)c2)S(=O)(=O)c2c(C)[nH]c(=O)[nH]c2=O)cc1`, “inactive”.
For the molecule `COCc1c(C(=O)N/N=C\c2cccnc2)nnn1-c1nonc1N`, the Potency result is “inactive”.
The result for `CCOC(=O)N1CCN(C(=O)COC(=O)c2cccc(S(C)(=O)=O)c2)CC1` reads “inactive”.
To `CS(=O)(=O)N(CC(=O)NC1CCCC1)Cc1ccc(F)cc1` belongs “inactive”; to `CCOCc1nnc(NC(=O)CCC2CCCCC2)s1`, “inactive”; to `CC(C)[C@H](CO)Nc1nc(Nc2cc(N)cc(Cl)c2)c2ncn(C(C)C)c2n1`, 4.73 µM (active).
Take `Cn1c(=O)c2c(SCC(=O)N3CCc4ccccc43)nc(-c3ccc(Cl)cc3)nc2n(C)c1=O`: the Potency entry is “inactive”.
To `Cc1cccc([C@@H]2[C@@H]3C(=O)N(C)C(=O)[C@@H]3[C@@H]3C(=O)Nc4ccccc4C(=O)N23)c1` belongs “inactive”; to `CC(C)(C)OC(=O)N(Cc1ccco1)S(=O)(=O)c1ccccc1Br`, “inactive”; to `CO[C@@H]1[C@@H](OC(N)=O)[C@@H](O)C(Oc2ccc3c(O)c(NC(=O)c4ccc(O)c(CC=C(C)C)c4)c(=O)oc3c2C)OC1(C)C` (some centres undefined), “inactive”.
As to `Cn1cccc1/C=N/NC(=O)c1ccc(OC(F)(F)C(F)F)cc1`, the Potency result was “inactive”.
Regarding `O=C(COC(=O)CSc1ccccc1)Nc1ccc(F)cc1F`, the Potency result was “inactive”.
To `Cc1c(Cl)cccc1NC(=O)CCS(=O)(=O)c1ccc2c(c1)oc(=O)n2C` belongs “inactive”; to `Cc1cc(C)cc(NS(=O)(=O)c2cc3c(cc2C)NC(=O)CO3)c1`, 16.4 µM (active).
For the molecule `COc1cc(C2C3=C(CCCC3=O)OC3=C2C(=O)CCC3)ccc1OCC(=O)Nc1ccccc1`, the Potency entry was “inactive”.
